# In PubChem BioAssay (NCATS):
# Results filed as inconclusive are left out. Active and inactive are the calls of the source. Calls come from the whole dose curve; as a rule, active = well fitted curve in the direction sought with a large enough effect; inconclusive = small, poorly fitted or top-dose-only effect, or another doubt; inactive = no such curve, though single readings can be large; an effect the other way counts as inactive or inconclusive.
# Experiments:
# [1] = target: Rap guanine nucleotide exchange factor 3 (Homo sapiens) (UniProt O95398); assay: Confirmatory qHTS for antagonist of cAMP-regulated guanine nucleotide exchange factor 3 (EPAC1) (AID 1645880);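 note: plate controls were DMSO only for no effect and full effect of the ATA control for full effect; nearly all actives have a fitted effect of over 55% in size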
# Outline: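 Released BODIPY-GDP fluoresces less than Rap1-bound BODIPY-GDP; the signal is followed at 480/540 nm at 5-min intervals over 30 min, after 5 min at room temperature. Reactions contain 100 nM EPAC1, 250 nM RAP1B-BODIPY-GDP and 50 uM GDP; results are normalized to ATA and DMSO.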
# [2] = target: Rap guanine nucleotide exchange factor 3 (Homo sapiens) (UniProt O95398); assay: Confirmatory qHTS for agonist of cAMP-regulated guanine nucleotide exchange factor 3 (EPAC1) (AID 1645881);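 note: EPAC1 catalysed release of BODIPY-GDP from Rap1B seen as fluorescence loss; 100% = effect of cAMP agonist control; nearly all actives have a fitted effect of over 75% in size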
# [3] = target: Rap guanine nucleotide exchange factor 4 (Homo sapiens) (UniProt Q8WZA2); assay: Confirmatory qHTS for agonist of cAMP-regulated guanine nucleotide exchange factor 4 (EPAC2) (AID 1645884);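 note: nucleotide exchange releases bodipy-GDP from Rap1 and this lowers its fluorescence; % is set by controls: 0 for no effect and ±100 for the full control effect; nearly all actives have a fitted effect of over 65% in size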
# [4] = target: Catechol O-methyltransferase (Homo sapiens) (UniProt P21964); assay: Confirmatory Screen for Target Class Profiling of Small Molecule Inhibitors of Methyltransferases (AID 1745852); details: MTase-Glo luminescence, SAH detection, recombinant enzyme; measured here: COMT max response; stronger effect = lower value; for activity change, negative = inhibition: % is set by controls: 0 for no effect and ±100 for the full control effect
# [5] = target: Guanidinoacetate N-methyltransferase (Homo sapiens) (UniProt Q14353); assay: as above; details: MTase-Glo luminescence, SAH detection, recombinant enzyme; at 57.3 µM (top of the series)
# [6] = target: Nicotinamide N-methyltransferase (Homo sapiens) (UniProt P40261); assay: as above; details: MTase-Glo luminescence, SAH detection, recombinant enzyme; measured here: NNMT max response; stronger effect = lower value
# [7] = target: Phenylethanolamine N-methyltransferase (Homo sapiens) (UniProt P11086); assay: as above; details: MTase-Glo luminescence, SAH detection, recombinant enzyme; measured here: PNMT max response; stronger effect = lower value
# [8] = NCATS anti-infectives library activity on HEK293 viability as a counter-qHTS vs the C. elegans viability qHTS (AID 1745854);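 note: HEK293 cells exposed to compounds for 24 hr before the viability read; % is set by controls: 0 for no effect and ±100 for the full control effect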
# Outline: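 Counter-screen for cytotoxicity: HEK293, 24 hr, 37C, compounds up to 41.7 uM final (a dilution series, 1:5). Readout CellTiter-Glo luminescence, 10 min RT. Digitonin control, 83.3 uM final.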
# Sequence of Rap guanine nucleotide exchange factor 3 (Homo sapiens) (O95398 whole entry, looked up): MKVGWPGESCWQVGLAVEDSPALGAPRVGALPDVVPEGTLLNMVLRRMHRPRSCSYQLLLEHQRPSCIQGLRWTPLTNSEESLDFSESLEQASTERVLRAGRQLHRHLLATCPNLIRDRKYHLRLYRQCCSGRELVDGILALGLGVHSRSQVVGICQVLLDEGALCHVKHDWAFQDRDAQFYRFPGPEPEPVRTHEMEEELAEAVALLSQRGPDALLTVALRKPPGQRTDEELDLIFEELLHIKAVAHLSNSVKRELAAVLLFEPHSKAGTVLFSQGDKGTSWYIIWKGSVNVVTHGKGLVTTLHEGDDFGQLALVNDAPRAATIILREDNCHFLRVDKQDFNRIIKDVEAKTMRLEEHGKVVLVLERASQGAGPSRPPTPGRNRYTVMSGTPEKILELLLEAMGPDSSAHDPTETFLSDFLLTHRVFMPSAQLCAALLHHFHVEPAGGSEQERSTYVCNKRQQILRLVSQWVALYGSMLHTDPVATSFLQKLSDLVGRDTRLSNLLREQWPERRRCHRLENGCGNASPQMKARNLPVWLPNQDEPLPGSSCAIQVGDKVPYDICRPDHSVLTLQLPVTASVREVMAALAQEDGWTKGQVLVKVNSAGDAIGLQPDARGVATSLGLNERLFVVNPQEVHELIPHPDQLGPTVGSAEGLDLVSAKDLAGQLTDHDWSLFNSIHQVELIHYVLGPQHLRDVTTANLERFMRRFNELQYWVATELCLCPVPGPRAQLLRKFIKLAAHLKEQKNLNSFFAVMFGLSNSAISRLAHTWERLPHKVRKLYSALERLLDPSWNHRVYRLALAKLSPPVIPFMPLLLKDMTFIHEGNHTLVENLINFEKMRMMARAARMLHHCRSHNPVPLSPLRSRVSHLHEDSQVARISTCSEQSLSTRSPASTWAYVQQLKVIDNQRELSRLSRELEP
# Sequence of Rap guanine nucleotide exchange factor 4 (Homo sapiens) (Q8WZA2 whole entry, looked up): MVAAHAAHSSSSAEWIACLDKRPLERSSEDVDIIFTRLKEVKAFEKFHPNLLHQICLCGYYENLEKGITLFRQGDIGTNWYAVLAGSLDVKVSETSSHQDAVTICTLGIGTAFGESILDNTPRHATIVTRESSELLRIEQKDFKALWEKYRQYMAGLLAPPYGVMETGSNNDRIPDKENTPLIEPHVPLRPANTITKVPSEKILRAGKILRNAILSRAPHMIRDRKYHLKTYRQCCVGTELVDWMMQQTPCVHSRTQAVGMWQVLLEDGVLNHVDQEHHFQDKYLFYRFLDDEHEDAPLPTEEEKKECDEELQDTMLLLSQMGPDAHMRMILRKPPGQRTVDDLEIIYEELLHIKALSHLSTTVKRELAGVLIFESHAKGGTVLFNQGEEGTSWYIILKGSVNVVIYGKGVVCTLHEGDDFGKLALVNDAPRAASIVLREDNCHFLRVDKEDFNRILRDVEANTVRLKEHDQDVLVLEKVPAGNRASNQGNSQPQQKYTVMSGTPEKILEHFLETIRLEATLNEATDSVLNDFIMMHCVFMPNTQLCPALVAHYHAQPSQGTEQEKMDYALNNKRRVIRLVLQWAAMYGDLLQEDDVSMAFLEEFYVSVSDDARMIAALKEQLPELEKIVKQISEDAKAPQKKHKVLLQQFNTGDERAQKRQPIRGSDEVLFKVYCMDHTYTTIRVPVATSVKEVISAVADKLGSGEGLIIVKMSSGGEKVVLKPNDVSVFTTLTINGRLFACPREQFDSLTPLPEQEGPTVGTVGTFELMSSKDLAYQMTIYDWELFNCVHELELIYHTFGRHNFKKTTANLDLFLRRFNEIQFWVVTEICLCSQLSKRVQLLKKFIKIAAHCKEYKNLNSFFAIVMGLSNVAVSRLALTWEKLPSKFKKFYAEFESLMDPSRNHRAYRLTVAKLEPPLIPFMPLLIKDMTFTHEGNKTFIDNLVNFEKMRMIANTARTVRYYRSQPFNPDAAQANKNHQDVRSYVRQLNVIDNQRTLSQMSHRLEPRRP
# Sequence of Nicotinamide N-methyltransferase (Homo sapiens) (P40261 whole entry, looked up): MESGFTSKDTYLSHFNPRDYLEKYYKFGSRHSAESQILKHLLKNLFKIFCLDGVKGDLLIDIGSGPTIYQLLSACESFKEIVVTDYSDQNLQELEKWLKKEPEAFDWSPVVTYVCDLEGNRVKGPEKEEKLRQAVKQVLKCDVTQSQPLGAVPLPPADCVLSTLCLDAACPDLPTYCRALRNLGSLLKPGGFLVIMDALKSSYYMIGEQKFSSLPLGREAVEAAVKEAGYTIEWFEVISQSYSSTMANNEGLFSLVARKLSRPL
# Sequence of Catechol O-methyltransferase (Homo sapiens) (P21964 whole entry, looked up): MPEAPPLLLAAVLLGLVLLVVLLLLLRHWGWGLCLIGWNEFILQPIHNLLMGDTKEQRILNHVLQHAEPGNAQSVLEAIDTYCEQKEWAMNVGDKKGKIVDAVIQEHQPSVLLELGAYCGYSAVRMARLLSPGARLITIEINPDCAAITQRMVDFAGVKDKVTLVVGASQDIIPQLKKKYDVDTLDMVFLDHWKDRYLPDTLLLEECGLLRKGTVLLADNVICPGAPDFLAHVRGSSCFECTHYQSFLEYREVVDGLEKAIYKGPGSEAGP
# Sequence of Phenylethanolamine N-methyltransferase (Homo sapiens) (P11086 whole entry, looked up): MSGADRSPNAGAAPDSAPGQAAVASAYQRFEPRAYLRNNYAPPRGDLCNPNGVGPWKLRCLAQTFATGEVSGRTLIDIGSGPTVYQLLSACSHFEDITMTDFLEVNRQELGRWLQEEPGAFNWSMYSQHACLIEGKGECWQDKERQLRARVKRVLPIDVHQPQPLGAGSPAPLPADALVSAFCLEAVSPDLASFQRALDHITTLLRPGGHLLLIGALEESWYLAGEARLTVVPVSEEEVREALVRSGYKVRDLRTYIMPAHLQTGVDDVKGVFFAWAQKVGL
structure (smiles),measurement,setting,value
O=C1c2ccccc2C(=O)C1C(=O)C(c1ccccc1)c1ccccc1,outcome,[1],inactive
same,outcome,[2],inactive
same,outcome,[3],inactive
C[C@]12CC[C@@H]3c4ccc(OC(=O)N(CCCl)CCCl)cc4CC[C@H]3[C@@H]1CC[C@@H]2O,outcome,[2],inactive
same,outcome,[3],inactive
NCCc1ccc(O)cc1,activity,[4],-7.57%
same,"activity change, negative = inhibition",[5],0.255%
same,activity,[6],-9.22%
same,activity,[7],-8.79%
CC(C)(C)NCC(O)c1ccccc1Cl (stereo unspecified),outcome,[8],inactive
O=C1c2ccccc2C(=O)c2ccccc21,outcome,[8],inactive
